Test results published in PubChem BioAssay.

target: NADPH oxidase 5 (Homo sapiens) (UniProt Q96PH1); assay: compounds shifting NOX5 Amplex Red fluorescence – cell-based, HEK293-NOX5, NOX inhibitor project, primary screen (AID 1161); conditions: HEK293-NOX5, ionomycin, 45 min, higher = more signal
Sequence (Q96PH1 whole entry, looked up): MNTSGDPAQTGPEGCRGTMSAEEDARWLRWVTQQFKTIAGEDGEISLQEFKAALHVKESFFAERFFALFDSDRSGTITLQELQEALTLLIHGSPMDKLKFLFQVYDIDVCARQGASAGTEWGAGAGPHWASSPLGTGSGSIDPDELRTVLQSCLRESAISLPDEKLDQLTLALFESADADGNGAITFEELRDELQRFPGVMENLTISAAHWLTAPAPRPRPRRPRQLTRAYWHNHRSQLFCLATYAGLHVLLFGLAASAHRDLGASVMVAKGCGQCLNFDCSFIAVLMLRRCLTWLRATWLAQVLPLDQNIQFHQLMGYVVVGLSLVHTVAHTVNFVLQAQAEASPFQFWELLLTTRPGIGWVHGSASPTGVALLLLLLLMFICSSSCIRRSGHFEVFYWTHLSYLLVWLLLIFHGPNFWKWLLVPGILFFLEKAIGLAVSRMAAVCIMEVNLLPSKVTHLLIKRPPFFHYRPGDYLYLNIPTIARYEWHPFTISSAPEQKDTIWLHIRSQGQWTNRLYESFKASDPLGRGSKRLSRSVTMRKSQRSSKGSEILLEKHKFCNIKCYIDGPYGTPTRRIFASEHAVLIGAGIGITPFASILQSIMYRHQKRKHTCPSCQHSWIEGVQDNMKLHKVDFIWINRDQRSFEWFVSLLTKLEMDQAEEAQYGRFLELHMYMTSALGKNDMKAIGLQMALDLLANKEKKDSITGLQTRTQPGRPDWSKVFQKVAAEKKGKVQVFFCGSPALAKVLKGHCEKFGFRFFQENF

Going from `[N-]=[N+]=Nc1ccccc1C[C@@]1(C(=O)NCC(O)CO)N=C(c2ccc(OCCCO)cc2)O[C@@H]1c1ccccc1` (stereo not given in full) to `[N-]=[N+]=NCc1ccccc1[C@@H]1OC(c2ccc(OCCCO)cc2)=N[C@]1(Cc1ccccc1N=[N+]=[N-])C(=O)O`, the z-score rises from -0.946 to 0.58.

Going from `C=C(CCCC)/C(=C/C[C@H](OC(=O)c1ccncc1)c1cccc(OCCO)c1)c1cnc2ccccc2c1` to `C=C(CCCC)/C(=C/C[C@H](OC(=O)c1ccncc1)c1ccc(OCCO)cc1)c1cnc2ccccc2c1`, the z-score rises from -1.82 to -0.964.

Compared with `COCCOC(=O)N1C(=O)[C@@]2(c3cc(C#Cc4ccc(OC)cc4)ccc31)[C@H](c1ccc(OCCO)cc1)N1[C@H](c3ccccc3)[C@H](c3ccccc3)OC(=O)[C@H]1[C@@H]2C(=O)NC[C@H](O)c1ccccc1`, `COCCOC(=O)N1C(=O)[C@@]2(c3cc(C#CCNC(N)=O)ccc31)[C@H](C(=O)Nc1nc3ccccc3s1)[C@H]1C(=O)O[C@H](c3ccccc3)[C@H](c3ccccc3)N1[C@@H]2c1ccccc1OCCO` is lower in z-score: 1.11 for the first, 0.934 for the second.

Going from `CCOC(=O)C1=CC[C@@H](c2ccc(OC)cc2)N(S(=O)(=O)c2ccc(C)cc2)[C@H]1c1ccc(C)cc1` to `COc1ccc(CCNC(=O)[C@@H]2c3ccccc3C(=O)N(Cc3ccccc3OC)[C@H]2c2ccc(CO)cc2)cc1`, the z-score falls from 0.0417 to -2.09.

Compared with `COCCOC(=O)N1C(=O)[C@@]2(c3cc(C#CCCO)ccc31)[C@H](c1ccc(OCCO)cc1)N1[C@H](c3ccccc3)[C@H](c3ccccc3)OC(=O)[C@H]1[C@@H]2C(=O)N1CCCCCCC1`, `COC(=O)C(CC#Cc1ccc2c(c1)[C@]1(C(=O)N2)[C@H](c2ccc(OCCO)cc2)N2[C@H](c3ccccc3)[C@H](c3ccccc3)OC(=O)[C@H]2[C@@H]1C(=O)N1CCCCCCC1)C(=O)OC` is lower in z-score: 1.86 for the first, 1.44 for the second.

First: COC(=O)[C@@]1(Cc2ccc(F)cc2)[C@H]2c3cc(C(=O)N4CCCC4)n(Cc4cc(F)cc5c4OCOC5)c3C[C@H]2CN1C(=O)c1ccccc1
Second: COC(=O)[C@@]1(Cc2ccc(OC)cc2)[C@H]2c3cc(C(=O)N4CCCC4)n(Cc4ccc(Cl)c(C(F)(F)F)c4)c3C[C@H]2CN1C(=O)c1ccccc1
The z-score of the first is higher: 0.853 for the first, -4.74 for the second.

Compared with `C=CCOC(=O)[C@@H]1[C@H]2C(=O)O[C@H](c3ccccc3)[C@H](c3ccccc3)N2[C@H](c2ccc(OCCOC(=O)[C@H]3C[C@H]4C(=O)N5CCC[C@H]5C(=O)N4[C@H]3c3cccc(OCCO)c3)cc2)[C@@]12C(=O)Nc1ccc(I)cc12`, `C=CCNC(=O)[C@H]1[C@@H]2C(=O)O[C@@H](c3ccccc3)[C@@H](c3ccccc3)N2[C@@H](c2ccc(OCCO)cc2)[C@]12C(=O)Nc1ccccc12` is lower in z-score: 0.32 for the first, -0.101 for the second.

Going from `COc1ccc([Si](C)(C)[C@H]2[C@H](CC(=O)N3Cc4ccccc4C[C@H]3CO)O[C@@]3(C(=O)N(C)c4c(Br)cc(C)cc43)[C@@H]2C)cc1` to `CN(C)CCCNC(=O)[C@@]1(C)c2ccccc2C(=O)N(Cc2ccc(OC(F)(F)F)cc2)[C@H]1c1ccc(CO)cc1`, the z-score falls from 0.136 to -1.63.

First: CCCC[C@H]1OB(O)C[C@H]2C1=C(COc1ccccc1)C[C@H]1C(=O)C=CC(=O)[C@H]12
Second: O=C1[C@@H]2[C@@H](CC(COc3ccccc3)=C([C@H](O)CCc3ccccc3)[C@@H]2CO)C(=O)N1Cc1ccccc1
The z-score of the first is lower: -5.03 for the first, -1.59 for the second.

Going from `COCCOC(=O)N1C(=O)[C@@]2(c3cc(C#CCC(C(=O)OC)C(=O)OC)ccc31)[C@H](C(=O)Nc1nc3ccccc3s1)[C@H]1C(=O)O[C@H](c3ccccc3)[C@H](c3ccccc3)N1[C@@H]2c1ccc(O)cc1` to `COCCOC(=O)N1C(=O)[C@@]2(c3cc(C#CCC(C(=O)OC)C(=O)OC)ccc31)[C@H](C(N)=O)[C@H]1C(=O)O[C@H](c3ccccc3)[C@H](c3ccccc3)N1[C@@H]2c1ccc(O)cc1`, the z-score falls from 0.755 to 0.73.

First: Cc1ccc(F)cc1S(=O)(=O)N[C@H]1CCN(Cc2ccc(OC(C)C)cc2)C1
Second: C[C@]1(C(=O)O)c2ccccc2C(=O)N(Cc2cc(F)cc(C(F)(F)F)c2)[C@H]1c1ccc(CO)cc1
The z-score of the first is lower: -2.37 for the first, -2.26 for the second.

Compared with `CCCCC(O)C1C=CC2C(=O)N(c3ccccc3)C(=O)C2N1Nc1ccc([N+](=O)[O-])cc1` (stereo not given), `COc1ccc(C(O)C2C=CC3C(=O)N(c4ccccc4)C(=O)C3N2Nc2ccc([N+](=O)[O-])cc2)c2ccccc12` (stereo not given) is lower in z-score: -0.302 for the first, -1.55 for the second.

First: CCCN1C(=O)[C@@]2(c3ccc([N+](=O)[O-])cc3)CC(=O)N(CC34CC5CC(CC(C5)C3)C4)[C@@H]2c2ccc(CO)cc21
Second: O=C1c2ccccc2[C@@]2(Cc3ccccc3N(Cc3ccccc3)C2=O)[C@H](c2ccc(CO)cc2)N1Cc1ccccc1Cl
The z-score of the first is higher: 0.631 for the first, -1.11 for the second.

Compared with `O=C1C=C(c2ccccc2)C(=O)C2=C1CC([C@H]1Oc3ccccc3S(=O)(=O)N3CCC[C@@H]13)=CC2`, `COCCOC(=O)N1C(=O)[C@@]2(c3ccccc31)[C@H](c1ccc(O)cc1)N1[C@H](c3ccccc3)[C@H](c3ccccc3)OC(=O)[C@H]1[C@@H]2C(=O)N1CCCCCCC1` is higher in z-score: -2.66 for the first, 1.32 for the second.

Compared with `O=C1[C@H]2C=C(I)[C@H](C[C@@H]2OCCCCCCO)[C@@]12CO2`, `CN(C)CCCNC(=O)[C@@H]1c2ccccc2C(=O)N(Cc2ccccc2C(F)(F)F)[C@H]1c1ccc(CO)cc1` is higher in z-score: -1.22 for the first, 1.11 for the second.

Going from `N#Cc1ccc(-c2cccc(=O)o2)cc1` to `N#Cc1ccc(NN2C(C(O)C3CC=CCC3)C=CC3C(=O)N(c4ccccc4)C(=O)C32)cc1` (stereo not given), the z-score falls from 0.172 to -2.39.

Compared with `CCCC=C(CCC)[C@@H](NC(=O)OCC(C)C)c1ccc(C(=O)OC)cc1`, `CCCC#C[Si](O[C@H](CC)c1cn(Cc2ccccc2)nn1)(C(C)C)C(C)C` is lower in z-score: 1.97 for the first, 0.521 for the second.

For `O=C1O[C@@H](c2ccccc2)[C@@H](c2ccccc2)N2[C@@H](c3ccccc3OCCO)[C@]3(C(=O)Nc4ccc(C#CCCO)cc43)[C@@H](C(=O)NC[C@H](O)c3ccccc3)[C@H]12`, the z-score was 0.689.
